# Compounds with a hit are over-represented: about 2% of the library has one in this group of screens.
# 697 NFkB inh: inhibitors of PMA/ionomycin-induced NF-kB reporter, 697 cells, primary screen, B-cell NF-kB inhibitor project, cell-based, luminescence, uHTS; inhibition, % at 4 µM; 697 B-cell NF-kB luciferase reporter, 16 h; 0.33% of 330,000 active; in the data active = inhibition above about 35%
# Gli-Sufu block: Gli-Sufu pathway antagonists, primary screen, luciferase luminescence, Sufu-KO-LIGHT cells, uHTS | inhibition, % at 5 µM | Sufu-KO-LIGHT fibroblasts, Gli luciferase reporter luminescence | 0.74% of 340,000 active | AID 588413, 2011;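 active = inhibition above about 55%, limit read from the data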;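 note: 0% = DMSO-treated cells and 100% = wells with medium but no cells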
# Jurkat NFkB inh: inhibitors of induced NF-kB luciferase reporter, primary screen, TCR NF-kB activation inhibitor project, cell-based, luminescence, uHTS; AID 435003, 2010; Jurkat, PMA/ionomycin-induced NF-kB luciferase reporter; 0.53% of 330,000 active; inhibition, % at 4 µM; in the data active = inhibition above about 50%
# GalR3 antagonist: GalR3 antagonists in HEK293 cells, primary screen, cell-based, fluorescence readout | 0.44% of 360,000 active | HEK293 GalR3-CNG cAMP membrane potential fluorescence; galR3 body fused to GalR1 C-terminus | Galanin receptor type 3 (Homo sapiens), O60755 | inhibition, % at 3 µM | AID 651719, 2012;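 active = inhibition above the screen-wide average plus 3 SD, cut at about 13% in these data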;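 note: forskolin and galanin both at EC90 stimulate the cells; cAMP rise reported by CNG channel membrane potential dye signal; 0% = forskolin plus galanin with DMSO and 100% = forskolin alone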
# Target sequence (O60755 1-299 limits assumed): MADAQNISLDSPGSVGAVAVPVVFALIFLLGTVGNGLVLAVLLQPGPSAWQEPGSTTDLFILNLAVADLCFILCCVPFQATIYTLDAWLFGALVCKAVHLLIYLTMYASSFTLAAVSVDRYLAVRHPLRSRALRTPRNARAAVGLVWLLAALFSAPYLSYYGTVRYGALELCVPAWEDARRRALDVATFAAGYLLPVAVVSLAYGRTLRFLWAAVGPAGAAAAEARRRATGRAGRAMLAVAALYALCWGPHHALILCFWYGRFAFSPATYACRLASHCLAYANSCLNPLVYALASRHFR
# COUP-TFII inh: NR2F2 transcriptional activity inhibitors, primary screen, cell-based, luciferase reporter, HEK293T, luminescence | COUP transcription factor 2 (Homo sapiens), P24468 | HEK293T NGFI-A luciferase reporter | inhibition, % at 8.6 µM | 0.7% of 370,000 active;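 active = inhibition above a per-plate cutoff, mean inhibition of test wells between control levels plus 3 SD, cut at about 38% in these data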;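 note: cells cotransfected with COUP-TFII expression vector driving the NGFI-A reporter; 0% = median of COUP-TF2 test wells and 100% = reporter-only cells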
# Target sequence (P24468 whole entry, looked up): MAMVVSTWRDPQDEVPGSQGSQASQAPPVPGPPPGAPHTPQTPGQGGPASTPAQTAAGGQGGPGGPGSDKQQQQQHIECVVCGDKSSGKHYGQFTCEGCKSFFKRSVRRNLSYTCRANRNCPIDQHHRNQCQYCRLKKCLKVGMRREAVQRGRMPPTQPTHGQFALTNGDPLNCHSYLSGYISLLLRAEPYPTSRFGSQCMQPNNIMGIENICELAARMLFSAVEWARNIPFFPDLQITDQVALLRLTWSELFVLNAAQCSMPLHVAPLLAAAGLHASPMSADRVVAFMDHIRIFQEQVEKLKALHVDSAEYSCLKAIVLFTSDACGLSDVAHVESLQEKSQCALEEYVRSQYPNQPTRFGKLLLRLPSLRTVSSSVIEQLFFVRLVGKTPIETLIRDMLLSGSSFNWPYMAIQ
# 697 NFkB conf: PMA/ionomycin-induced NF-kB reporter inhibitors, 697 retest, confirmation, B-cell NF-kB inhibitor project, cell-based, luminescence, single concentration; shares compounds with 697 NFkB inh; 697 B-cell NF-kB luciferase, 16 h; inhibition, % at 4 µM; 35% of 2,000 active; AID 449746, 2010; in the data active = inhibition mostly above about 28%, no sharp cut-off; inactive = mostly below about 22%
# Gli antag conf: Gli-SUFU pathway antagonists, confirmation, single concentration, luciferase luminescence, Sufu-KO-LIGHT cells. shares compounds with Gli-Sufu block. Gli luciferase reporter. inhibition, % at 5 µM. 40% of 2,500 active. AID 602428, 2012;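 active = mean inhibition at 5 µM reaching about 45%, limit read from the data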;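 note: plate controls were DMSO-treated cells for no effect and wells lacking cells for full effect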
# Gli cytotox: cytotoxicity in Sufu-KO-LIGHT cells, confirmation, cytotoxicity control for Gli-SUFU antagonist project, cell-based, ATP luminescence, single concentration | 32% of 2,500 active | cytotoxicity, % at 5 µM | shares compounds with Gli-Sufu block | AID 651994, 2013;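 active = mean cytotoxicity at 5 µM above about 25%, limit read from the data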;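 note: cells exposed to compound overnight for roughly 16 to 18 hours; plate controls were DMSO wells with cells for no effect and medium without cells for full effect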
# Wnt3a cs: Wnt3a reporter signal inhibition, confirmation, counter-screen for Gli-SUFU antagonist project, Wnt-LIGHT cells, luminescence, single concentration | shares compounds with Gli-Sufu block | Wnt3a-driven luciferase reporter | inhibition, % at 6.25 µM | 20% of 2,500 active;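 active = mean inhibition above about 25%, limit read from the data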
# GalR3 antag conf: GalR3 antagonist hit confirmation, cell-based, fluorescence, triplicate. HEK293 GalR3 CNG cAMP biosensor, membrane potential fluorescence; galR3 fused to GalR1 carboxy tail; challenged with forskolin and galanin at EC90. 59% of 1,600 active. inhibition, % at 3 µM. shares compounds with GalR3 antagonist;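 active = inhibition above the primary screen's cutoff, the mean inhibition of all screened compounds plus 3 SD, cut at about 13% in these data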;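 note: 0% = forskolin plus galanin and 100% = forskolin alone with DMSO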
# CNG parental: nonspecific cAMP agonists in parental HEK-CNG cells, counter-screen for GalR3 antagonist project, cell-based, fluorescence, high throughput. shares compounds with GalR3 antagonist. HEK293-CNG parental cells, cAMP membrane potential fluorescence; normalised: DMSO wells 0%, forskolin wells 100%. activation, % at 3 µM. 10% of 1,600 active. AID 652268, 2013; in the data active = activation above about 1.3%
# Gal4-VP16 ctr: Gal4-VP16 luciferase reporter inhibitors, counter-screen for COUP-TFII antagonist project, cell-based, luminescence, HEK293; shares compounds with COUP-TFII inh; inhibition, % at 8.5 µM; 25% of 2,500 active; in the data active = inhibition above about 13%
# NR2F2 inh conf: NR2F2 transcriptional activity inhibitors, confirmation, cell-based, luciferase reporter, HEK293, triplicate | 45% of 2,500 active | AID 687008, 2013 | HEK293 NGFI-A luciferase reporter, luminescence | shares compounds with COUP-TFII inh | inhibition, % at 8.5 µM;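 active = mean inhibition over three repeats above a set limit taken from the earlier primary screen, cut at about 38% in these data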;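 note: 100% = cells given the luciferase reporter alone without the COUP-TF2 vector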
# * hit, by the source's call; . = no result shown; ! = not confirmed by another sample.
SMILES,697 NFkB inh,Gli-Sufu block,Jurkat NFkB inh,GalR3 antagonist,COUP-TFII inh,697 NFkB conf,Gal4-VP16 ctr,NR2F2 inh conf,others
COC(=O)c1c(-c2ccc(N(C)C)cc2)sc2ccc(OC)cc12,53*,34,-6,2,57*,62*,24*,49*,
C=CCn1c(Cc2cccs2)nnc1SCC(=O)Nc1ccc(OCc2ccccc2)cc1,.,.,.,.,22,.,.,.,
COC(=O)C1CN(Cc2ccc(OC)cc2)CCS(=O)(=O)N1Cc1ccc(F)cc1 (stereo not given),.,.,.,.,-3,.,.,.,
O=C(N=C1N(Cc2ccccc2)[C@@H](Cc2ccccc2)[C@]2(C=C3CCCCC3n3c(=O)n(-c4ccccc4)c(=O)n32)N1C(=O)OCc1ccccc1)c1ccccc1 (stereo not given in full),.,.,.,.,-13,.,.,.,
C#CCN1CC(N(C)CCCO)CS1(=O)=O (stereo not given),.,.,.,.,0,.,.,.,
CC(C)(C)c1ccc(-c2noc(CCC(N)=O)n2)cc1,93*,76*,19,-4,85*,94*,72*,88*,
COc1ccc(C(=O)Nc2nc3ccccc3s2)cc1,-373,-77,-140,-6,3,-419,.,.,
Cn1c(=O)n(C)c2cc(S(=O)(=O)Nc3ccccc3)ccc21,1,8,-4,-4,-26,.,.,.,
CCc1c(C)nc2ncnn2c1Nc1ccc(C)cc1,1,14,6,-3,17,.,.,.,
CCOC(=O)[C@@]12CCC3=C1N(CCC3)C(=O)[C@H](CC(=O)NCCc1ccccc1OC)C2,.,.,.,.,14,.,.,.,
Cc1[nH]c(=O)[nH]c(=O)c1/C=N/NC(=O)[C@H](C)NC(=O)OC(C)(C)C,24,2,8,.,4,.,.,.,GalR3 antag conf=1;CNG parental=0
Cc1ccc(C(=O)N2CCCC(C(=O)c3cc(F)ccc3F)C2)s1 (stereo not given),-8,7,3,2,6,.,.,.,
CCOc1ccc(/C=C2\SC(=S)N(CCCC(=O)NCCCN3CCOCC3)C2=O)cc1,38*,18,11,-6,69*,52*,27*,25,
CCC(NC(=O)CCc1c(C)c2cc3c4c(oc3cc2oc1=O)CCCC4)C(=O)O (stereo not given),49*,16,14,-11,40*,19,46*,42*,
CCOc1ccc2oc(C(=O)Nc3ccc(C)cn3)c(C)c2c1,.,.,.,-9,-7,.,.,.,
C=CC[C@]1(O)C(=O)N(c2ccccc2)c2ccccc21,.,.,.,.,-2,.,.,.,
Cc1cc(C)cc(Nc2nc(-c3ccc(S(=O)(=O)N4CCCC4)cc3)cs2)c1,-17,-2,28,2,13,.,.,.,
CC(C)(C)c1ccc(-c2noc(CCC(=O)NCC3CCCO3)n2)cc1 (stereo not given),96*,73*,8,-2,75*,88*,26*,61*,
COC(=O)[C@]12C[C@H](CC(=O)NCc3cccs3)C(=O)N(CCC3=CCCCC3)C1=C[C@H](C(C)(C)C)O[C@@H]2C,.,.,.,-5,-12,.,.,.,
COc1ccccc1Cn1c(=O)c2ccccc2n2c(Sc3ncnc4sccc34)nnc12,35*,5,14,-2,-7,18,.,.,
Cc1ccc(S(=O)(=O)CC2CSc3nc4ccccc4n32)cc1 (stereo not given),62*,72*,35,-11,67*,75*,9,64*,Gli antag conf=70*;Gli cytotox=18;Wnt3a cs=47*
N#CCSc1n[nH]c2nc3c(c(=O)n12)C1(CCCC1)Cc1ccccc1-3,37*,9,1,.,-35,4,.,.,GalR3 antag conf=-4;CNG parental=0
Cc1nc2c(-c3ccc(F)cc3)cnn2c(N)c1-c1ccc(F)cc1,-357,32,-149,-11,47*,-252,-89,18,
Cc1ccc(-c2c[n+]3c(n2-c2ccccc2)SCC3)cc1,39*,84*,34,0,65*,42*,0,25,Gli antag conf=83*;Gli cytotox=23;Wnt3a cs=38*
CCOc1ccc(-c2cc(CCCC(=O)NCc3ccco3)no2)cc1,57*,41,-20,.,43*,46*,-5,-14,
Cc1nc(Oc2ccccc2)c2oc3ccccc3c2n1,-41,-1,-7,-2,2,.,.,.,
O=C(NNC(=O)c1ccccc1O)c1ccc(Cl)c(S(=O)(=O)N2CCc3ccccc32)c1,85*,63*,-10,29*,48*,97*,0,39*,GalR3 antag conf=60*;CNG parental=-2
CN(CC1CCCO1)S(=O)(=O)c1ccc(C(=O)Nc2nc3cc4c(cc3s2)OCO4)cc1 (stereo not given),62*,0,26,.,39*,65*,0,78*,
COc1ccc(-n2c(SCC(=O)NN=Cc3c(O)ccc4ccccc34)nnc2-c2ccc(C(C)(C)C)cc2)cc1,.,.,.,.,-8,.,.,.,
N#Cc1cccc(NC(=O)OC2CCC23CCC(c2ccccc2)CC3)c1 (stereo not given),.,.,.,.,10,.,.,.,

# Source: PubChem BioAssay
